Source: PubChem BioAssay (EPA / NIEHS)
Activity calls are given as the source filed them. How the source made its calls: active means hit-call score of the fitted dose curve at least 0.9, where 1 is the maximum; inactive means score below 0.9.

Key:
Conditions in all cases: mRNA level, 48 h; actives raise or lower the signal
[1] = read-out: growth arrest and DNA damage 45 (GADD45G), GADD45G (gene 10912); assay: LTEA_HepaRG_GADD45G: Life Technologies and Expression Analysis (LTEA) Assay for growth arrest and DNA damage 45 (GADD45G) using HepaRG (AID 2283499)
In short: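 Human hepatic HepaRG line treated 48 h with chemicals (eight concentrations, half-log steps from 100 uM); transcript induction or repression of GADD45G scored by qRT-PCR versus DMSO vehicle.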

[2] = read-out: Glutamate-cysteine ligase regulatory (GCLM), GCLM (gene 2730); assay: LTEA_HepaRG_GCLM: Life Technologies and Expression Analysis (LTEA) Assay for Glutamate-cysteine ligase regulatory (GCLM) using HepaRG (AID 2283500)
In short: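 Differentiated human HepaRG cells exposed 48 h in serum-free induction medium to 8-point half-log concentrations (top 100 uM, 0.5% DMSO), in duplicate. GCLM mRNA quantified by qRT-PCR, normalized to ACTB, GAPDH, POLR2A; bidirectional fitting versus DMSO.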

[3] = read-out: Glutathione S-transferase M3 (GSTM3), GSTM3 (gene 2947); assay: LTEA_HepaRG_GSTM3: Life Technologies and Expression Analysis (LTEA) Assay for Glutathione S-transferase M3 (GSTM3) using HepaRG (AID 2283501)
In short: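 Changes in GSTM3 expression, an oxidative-stress marker, were scored by bidirectional curve fitting against 0.5% DMSO vehicle. Human HepaRG cultures received chemicals for 48 h in duplicate, highest concentration 100 uM with half-log dilutions.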

[4] = read-out: Heat shock 70 kDa protein 1 (HSPA1A), gene 3303; assay: LTEA_HepaRG_HSPA1A: Life Technologies and Expression Analysis (LTEA) Assay for Heat shock 70 kDa protein 1 (HSPA1A) using HepaRG (AID 2283502)
In short: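 Differentiated human HepaRG cells in serum-free induction medium were exposed in duplicate for 48 h to eight concentrations (top 100 uM, half-log steps, 0.5% DMSO). HSPA1A mRNA was quantified by qRT-PCR, normalized to ACTB, GAPDH and POLR2A, and fitted bidirectionally against DMSO.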

[5] = read-out: Hypoxia-inducible factor 1-alpha (Homo sapiens) (UniProt Q16665); assay: LTEA_HepaRG_HIF1A: Life Technologies and Expression Analysis (LTEA) Assay for Hypoxia-inducible factor 1 (HIF1A) Trancription factor using HepaRG (AID 2283503)
In short: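 HepaRG, 48 h exposure, 8-pt half-log series from 100 uM, 0.5% DMSO vehicle, duplicates. Readout: HIF1A transcript by qRT-PCR (Fluidigm array), housekeeping-normalised. Bidirectional curve fit vs DMSO baseline.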

[6] = read-out: 3-Hydroxy-3-Methylglutaryl-CoA Synthase 2 (HMGCS2), HMGCS2 (gene 3158); assay: LTEA_HepaRG_HMGCS2: Life Technologies and Expression Analysis (LTEA) Assay for 3-Hydroxy-3-Methylglutaryl-CoA Synthase 2 (HMGCS2) using HepaRG (AID 2283504)
In short: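 Expression of HMGCS2 in human HepaRG liver cells is measured by qRT-PCR 48 h after dosing (highest 100 uM, half-log series, 0.5% DMSO). Values come from bidirectional concentration-response fitting with DMSO as baseline.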

HGF (gene 3082) = assay: LTEA_HepaRG_HGF: Life Technologies and Expression Analysis (LTEA) Assay for Hepatocyte Growth Facto (HGF) using HepaRG (AID 2283505)
In short: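 Gain or loss of HGF mRNA in human HepaRG liver cells after 48 h chemical exposure; eight concentrations up to 100 uM with 0.5% DMSO vehicle, quantified by TaqMan qRT-PCR.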

[7] = read-out: Insulin Like Growth Factor 1 (IGF1), IGF1 (gene 3479); assay: LTEA_HepaRG_IGF1: Life Technologies and Expression Analysis (LTEA) Assay for Insulin Like Growth Factor 1 (IGF1) using HepaRG (AID 2283506)
In short: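 Differentiated human HepaRG cells were dosed for 48 h in serum-free induction medium with 0.5% DMSO, eight half-log concentrations up to 100 uM, in duplicate. IGF1 mRNA was quantified by qRT-PCR normalized to ACTB, GAPDH, POLR2A; bidirectional fitting versus DMSO.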

[8] = read-out: Intercellular Adhesion Molecule 1 (ICAM1), ICAM1 (gene 3383); assay: LTEA_HepaRG_ICAM1: Life Technologies and Expression Analysis (LTEA) Assay for Intercellular Adhesion Molecule 1 (ICAM1) using HepaRG (AID 2283507)
In short: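 Gain or loss of transcript in HepaRG hepatic cells is quantified by qRT-PCR after 48 h chemical exposure (up to 100 uM, half-log steps), with DMSO as baseline.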

[9] = read-out: Insulin-like growth factor-binding protein 1 (IGFBP1), IGFBP1 (gene 3484); assay: LTEA_HepaRG_IGFBP1: Life Technologies and Expression Analysis (LTEA) Assay for Insulin-like growth factor-binding protein 1 (IGFBP1) using HepaRG (AID 2283508)
In short: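 mRNA induction or loss was quantified by qRT-PCR after 48 h chemical exposure of human HepaRG cells, with 0.5% DMSO as vehicle and baseline. Concentration-response over eight points up to 100 uM.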

[10] = read-out: Interleukin 6 (IL6), IL6 (gene 3569); assay: LTEA_HepaRG_IL6: Life Technologies and Expression Analysis (LTEA) Assay for Interleukin 6 (IL6) using HepaRG (AID 2283509)
In short: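 Differentiated human HepaRG cells, plated 48 h then switched to serum-free induction medium, were exposed in duplicate for 48 h to eight half-log concentrations up to 100 uM in 0.5% DMSO. IL6 mRNA measured by qRT-PCR, normalized to ACTB/GAPDH/POLR2A.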

[11] = read-out: Interleukin 6 Receptor (IL6R), IL6R (gene 3570); assay: LTEA_HepaRG_IL6R: Life Technologies and Expression Analysis (LTEA) Assay for Interleukin 6 Receptor (IL6R) using HepaRG (AID 2283510);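 on AC50: TaqMan qRT-PCR signal normalized to ACTB GAPDH and POLR2A housekeeping genes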
In short: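 Differentiated human HepaRG cells, plated 48 h then switched to serum-free induction medium, were dosed in duplicate for 48 h at eight half-log concentrations up to 100 uM in 0.5% DMSO. IL6R mRNA quantified by qRT-PCR, normalized to ACTB/GAPDH/POLR2A; bidirectional fit versus DMSO.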

[12] = read-out: Potassium channel subfamily K member 1 (KCNK1), KCNK1 (gene 3775); assay: LTEA_HepaRG_KCNK1: Life Technologies and Expression Analysis (LTEA) Assay for Potassium channel subfamily K member 1 (KCNK1) using HepaRG (AID 2283511)
In short: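 Differentiated human HepaRG cells in serum-free induction medium were exposed in duplicate for 48 h to 8 half-log concentrations up to 100 uM in 0.5% DMSO. KCNK1 mRNA was measured by TaqMan qRT-PCR, normalized to ACTB, GAPDH and POLR2A, and fitted bidirectionally versus DMSO.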

[13] = read-out: Keratin 19 (KRT19), KRT19 (gene 3880); assay: LTEA_HepaRG_KRT19: Life Technologies and Expression Analysis (LTEA) Assay for Keratin 19 (KRT19) using HepaRG (AID 2283512)
In short: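 Gene-expression endpoint in the human liver line HepaRG after 48 h exposure to up to 100 uM test chemical with 0.5% DMSO vehicle; KRT19 mRNA by qRT-PCR, analyzed bidirectionally versus DMSO.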

[14] = read-out: JUN Transcription Factor, JUN (gene 3725); assay: LTEA_HepaRG_JUN: Life Technologies and Expression Analysis (LTEA) Assay for JUN Transcription Factor using HepaRG (AID 2283513)
In short: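 Differentiated HepaRG cells were exposed to chemicals for 48 h in serum-free induction medium, 8 concentrations from 100 uM in half-log steps, 0.5% DMSO vehicle, in duplicate. JUN mRNA was quantified by TaqMan qRT-PCR, normalized to ACTB, GAPDH, POLR2A.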

[15] = read-out: Lipase C (LIPC), LIPC (gene 3990); assay: LTEA_HepaRG_LIPC: Life Technologies and Expression Analysis (LTEA) Assay for Lipase C (LIPC) using HepaRG (AID 2283514)
In short: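 Differentiated human HepaRG cells in serum-free induction medium were exposed in duplicate for 48 h to eight concentrations (top 100 uM, half-log steps, 0.5% DMSO). LIPC mRNA was quantified by TaqMan qRT-PCR, normalized to ACTB, GAPDH and POLR2A, with bidirectional fitting versus DMSO.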

[16] = read-out: Lipoprotein lipase (LPL), LPL (gene 4023); assay: LTEA_HepaRG_LPL: Life Technologies and Expression Analysis (LTEA) Assay for Lipoprotein lipase (LPL) using HepaRG (AID 2283515)
In short: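 Differentiated human HepaRG cells in serum-free induction medium were exposed in duplicate for 48 h to eight half-log concentrations (top 100 uM) in 0.5% DMSO. LPL mRNA was quantified by TaqMan qRT-PCR, normalized to ACTB, GAPDH and POLR2A.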

[17] = read-out: MicroRNA 122 (MIR122), gene 406906; assay: LTEA_HepaRG_MIR122: Life Technologies and Expression Analysis (LTEA) Assay for MicroRNA 122 (MIR122) using HepaRG (AID 2283516); further: the transcript read is the microRNA miR-122
In short: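 Differentiated human HepaRG cells were exposed 48 h in serum-free induction medium to eight half-log concentrations (top 100 uM, 0.5% DMSO). Transcript level was measured by TaqMan qRT-PCR, normalized to ACTB, GAPDH and POLR2A, and fitted bidirectionally versus DMSO.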

[18] = read-out: matrix metalloproteinase-10 (MMP10), MMP10 (gene 4319); assay: LTEA_HepaRG_MMP10: Life Technologies and Expression Analysis (LTEA) Assay for matrix metalloproteinase-10 (MMP10) using HepaRG (AID 2283517)
In short: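 HepaRG, collagen I, ~100,000 cells/well; serum-free induction medium; 48 h exposure, duplicate, 8-pt half-log to 100 uM, 0.5% DMSO. Readout: TaqMan qRT-PCR, normalized to ACTB/GAPDH/POLR2A; bidirectional fit vs DMSO.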

MYC, MYC (gene 4609) = assay: LTEA_HepaRG_MYC: Life Technologies and Expression Analysis (LTEA) Assay for MYC using HepaRG (AID 2283518)
In short: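 Cells are thawed, plated and cultured 48 h, then treated for 48 h with test chemicals (eight half-log concentrations from 100 uM, 0.5% DMSO vehicle). RNA is isolated and MYC expression quantified by qRT-PCR against three housekeeping genes.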

Measured: AC50

Chain of Hypoxia-inducible factor 1-alpha (Homo sapiens) (Q16665 whole entry, looked up): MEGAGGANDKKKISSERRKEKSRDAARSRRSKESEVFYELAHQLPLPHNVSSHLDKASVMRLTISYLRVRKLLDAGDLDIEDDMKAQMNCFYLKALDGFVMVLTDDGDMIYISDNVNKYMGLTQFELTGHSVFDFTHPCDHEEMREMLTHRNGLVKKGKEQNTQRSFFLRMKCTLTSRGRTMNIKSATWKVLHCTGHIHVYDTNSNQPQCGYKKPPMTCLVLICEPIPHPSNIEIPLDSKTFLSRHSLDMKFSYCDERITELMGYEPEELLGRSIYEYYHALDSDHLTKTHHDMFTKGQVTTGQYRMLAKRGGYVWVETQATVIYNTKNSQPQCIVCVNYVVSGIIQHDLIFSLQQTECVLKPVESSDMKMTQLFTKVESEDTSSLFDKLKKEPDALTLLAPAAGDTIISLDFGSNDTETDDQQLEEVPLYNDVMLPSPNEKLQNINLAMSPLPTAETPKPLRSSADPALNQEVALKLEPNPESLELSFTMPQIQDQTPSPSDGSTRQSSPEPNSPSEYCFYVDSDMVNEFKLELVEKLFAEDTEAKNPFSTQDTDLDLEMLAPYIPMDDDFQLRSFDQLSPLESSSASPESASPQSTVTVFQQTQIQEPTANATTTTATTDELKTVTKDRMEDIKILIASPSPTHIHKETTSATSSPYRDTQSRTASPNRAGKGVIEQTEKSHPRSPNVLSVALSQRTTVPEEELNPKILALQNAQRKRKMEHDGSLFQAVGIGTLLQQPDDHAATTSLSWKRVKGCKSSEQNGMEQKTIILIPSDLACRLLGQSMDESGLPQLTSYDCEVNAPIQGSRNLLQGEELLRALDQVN

Cc1oc(-c2ccccc2)nc1CCOc1cccc2c1ccn2CCC(=O)O
inactive: [4] | [5] | HGF (gene 3082) | [12] | [14]
active: [1] 90.2 µM | [2] 75.8 µM | [3] 9.92 µM | [6] 83.2 µM | [7] 69.9 µM | [8] 85.6 µM | [9] 93.1 µM | [10] 82 µM | [11] 77.6 µM | [13] 88.5 µM | [15] 79.2 µM | [16] 0.0309 µM | [17] 90.1 µM | [18] 82.1 µM | MYC, MYC (gene 4609) 81.9 µM

CCOC(=O)CCC(=O)OCC
inactive: [1] | [2] | [5] | [6] | HGF (gene 3082) | [7] | [8] | [9] | [10] | [11] | [12] | [13] | [14] | [15] | [17] | [18] | MYC, MYC (gene 4609)
active: [3] 83.4 µM | [4] 88.6 µM | [16] 85 µM

Oc1ccc2ccccc2c1N=Nc1ccccc1
inactive: [3] | [4] | [5] | HGF (gene 3082) | [8] | [10] | [12] | [14] | [18]
active: [1] 12.6 µM | [2] 24.6 µM | [6] 14.8 µM | [7] 50 µM | [9] 5.48 µM | [11] 15.7 µM | [13] 3.66 µM | [15] 11.8 µM | [16] 1.7 µM | [17] 9.92 µM | MYC, MYC (gene 4609) 6.08 µM
